This is an account of results in PubChem BioAssay (EPA / NIEHS).

The source made the active and inactive calls. Rule for the calls: active = hit-call score of the fitted dose curve at least 0.9, where 1 is the maximum; inactive = score below 0.9.

Common to all, as to settings: mRNA level, 48 h; actives raise or lower the signal
Read-out in assay [1]: DNA damage-inducible transcript 3 (DDIT3), DDIT3 (gene 1649)
The assay can be described thus: LTEA_HepaRG_DDIT3: Life Technologies and Expression Analysis (LTEA) Assay for DNA damage-inducible transcript 3 (DDIT3) using HepaRG (AID 2283488). In short, it runs like this:
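qRT-PCR readout (Fluidigm TaqMan), housekeeping-normalized to ACTB, GAPDH, POLR2A. HepaRG cells, 48 h exposure, 8-point half-log series from 100 uM in 0.5% DMSO, duplicates. Gain or loss of signal fitted against DMSO baseline.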

Read-out in assay [2]: Pro-epidermal growth factor (Homo sapiens) (UniProt P01133)
The assay can be described thus: LTEA_HepaRG_EGF: Life Technologies and Expression Analysis (LTEA) Assay for Epidermal growth factor (EGF) using HepaRG (AID 2283489). In short, it runs like this: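 HepaRG cells (~100,000/well, 48 h pre-culture) exposed in duplicate for 48 h in serum-free induction medium to 8 half-log concentrations up to 100 uM in 0.5% DMSO. EGF mRNA by qRT-PCR, normalized to ACTB/GAPDH/POLR2A; bidirectional fit versus DMSO.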

Read-out in assay [3]: Early growth response protein 1 (EGR1) transcription factor, EGR1 (gene 1958)
The assay can be described thus: LTEA_HepaRG_EGR1: Life Technologies and Expression Analysis (LTEA) Assay for Early growth response protein 1 (EGR1) transcription factor using HepaRG (AID 2283490). The method, boiled down:
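EGR1 transcript levels quantified by qRT-PCR (Fluidigm arrays) against three housekeeping genes after 48 h chemical exposure of HepaRG cells. Eight-point half-log series topping at 100 uM, 0.5% DMSO vehicle, analyzed for gain or loss.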

Read-out in assay [4]: Ezrin (EZR), EZR (gene 7430)
The assay can be described thus: LTEA_HepaRG_EZR: Life Technologies and Expression Analysis (LTEA) Assay for Ezrin (EZR) using HepaRG (AID 2283491). The method, boiled down:
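Gain or loss of EZR mRNA is scored relative to 0.5% DMSO in human HepaRG cultures treated 48 h with test chemicals in duplicate, eight half-log concentrations from 100 uM.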

Read-out in assay [5]: Cytochrome P450 3A7 (Homo sapiens) (UniProt P24462)
The assay can be described thus: LTEA_HepaRG_CYP3A7: Life Technologies and Expression Analysis (LTEA) Assay for CYP3A7 using HepaRG (AID 2283492). In short, it runs like this: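 Differentiated HepaRG cells in serum-free induction medium exposed 48 h in duplicate to 8-point half-log series from 100 uM top in 0.5% DMSO. CYP3A7 mRNA by qRT-PCR, normalized to ACTB/GAPDH/POLR2A, bidirectional fit versus DMSO.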

Read-out in the next assay: CYP3A5 (gene 1577)
The assay can be described thus: LTEA_HepaRG_CYP3A5: Life Technologies and Expression Analysis (LTEA) Assay for CYP3A5 using HepaRG (AID 2283493). In short, it runs like this: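 qRT-PCR read-out: CYP3A5 transcript in HepaRG lysates, housekeeping-normalized (ACTB/GAPDH/POLR2A), fitted bidirectionally against 0.5% DMSO baseline. Exposure 48 h, eight half-log concentrations up to 100 uM, duplicates.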

Read-out in assay [6]: Fatty Acid-Binding Protein 1 (FABP1), FABP1 (gene 2168)
The assay can be described thus: LTEA_HepaRG_FABP1: Life Technologies and Expression Analysis (LTEA) Assay for Fatty Acid-Binding Protein 1 (FABP1) using HepaRG (AID 2283494). In short, it runs like this: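 FABP1 expression by TaqMan qRT-PCR, normalised to three housekeeping genes, in HepaRG cells after 48 h chemical treatment. Eight-point half-log series topping at 100 uM in 0.5% DMSO, duplicates; gain or loss fitted relative to vehicle.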

Read-out in assay [7]: Cytochrome P450 4A22 (Homo sapiens) (UniProt Q5TCH4)
The assay can be described thus: LTEA_HepaRG_CYP4A22: Life Technologies and Expression Analysis (LTEA) Assay for Cytochrome P450 4A22 (CYP4A22) using HepaRG (AID 2283495). The method, boiled down:
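Differentiated HepaRG cells in serum-free induction medium exposed 48 h in duplicate to eight half-log concentrations up to 100 uM in 0.5% DMSO. CYP4A22 mRNA quantified by TaqMan qRT-PCR, normalized to ACTB, GAPDH and POLR2A; bidirectional fit versus DMSO.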

Read-out in assay [8]: Cytochrome P450 7A1 (Homo sapiens) (UniProt P22680)
The assay can be described thus: LTEA_HepaRG_CYP7A1: Life Technologies and Expression Analysis (LTEA) Assay for Cytochrome P450 7A1 (CYP7A1) using HepaRG (AID 2283496). The method, boiled down: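 Using 0.5% DMSO as vehicle and baseline, chemicals were tested in duplicate over an 8-point range from 100 uM on HepaRG cells for 48 h; qRT-PCR signals were normalised to ACTB, GAPDH and POLR2A.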

Read-out in assay [9]: Glutathione S-Transferase (GSTA2), GSTA2 (gene 2939)
The assay can be described thus: LTEA_HepaRG_GSTA2: Life Technologies and Expression Analysis (LTEA) Assay for Glutathione S-Transferase (GSTA2) using HepaRG (AID 2283497). The method, boiled down: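 GSTA2 transcript levels came from Fluidigm TaqMan qRT-PCR normalized to three housekeeping genes, fitted in both directions against DMSO. HepaRG cultures received chemicals for 48 h in serum-free induction medium (0.5% DMSO), 8 half-log concentrations up to 100 uM, duplicate.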

Read-out in assay [10]: Glutamate-cysteine ligase catalytic (GCLC), GCLC (gene 2729)
The assay can be described thus: LTEA_HepaRG_GCLC: Life Technologies and Expression Analysis (LTEA) Assay for Glutamate-cysteine ligase catalytic (GCLC) using HepaRG (AID 2283498). In short, it runs like this:
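Expression by TaqMan qRT-PCR, normalized to three housekeeping genes (ACTB, GAPDH, POLR2A), with up- or down-regulation fitted against DMSO. HepaRG cells dosed in duplicate for 48 h with 8 half-log concentrations up to 100 uM, vehicle 0.5% DMSO.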

Read-out in assay [11]: growth arrest and DNA damage 45 (GADD45G), GADD45G (gene 10912)
The assay can be described thus: LTEA_HepaRG_GADD45G: Life Technologies and Expression Analysis (LTEA) Assay for growth arrest and DNA damage 45 (GADD45G) using HepaRG (AID 2283499). The method, boiled down: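 Differentiated human HepaRG cells, 48 h post-plating, exposed 48 h in serum-free induction medium to 8 half-log concentrations (top 100 uM, 0.5% DMSO) in duplicate. GADD45G mRNA measured by Fluidigm TaqMan qRT-PCR, normalized to ACTB, GAPDH, POLR2A; bidirectional fit versus DMSO.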

Read-out in assay [12]: Hypoxia-inducible factor 1-alpha (Homo sapiens) (UniProt Q16665)
The assay can be described thus: LTEA_HepaRG_HIF1A: Life Technologies and Expression Analysis (LTEA) Assay for Hypoxia-inducible factor 1 (HIF1A) Trancription factor using HepaRG (AID 2283503). The method, boiled down: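 Gain- or loss-of-signal HIF1A mRNA changes are fitted against a DMSO baseline. HepaRG cultures receive eight concentrations, highest 100 uM, for 48 h in serum-free induction medium with 0.5% DMSO.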

Read-out in assay [13]: 3-Hydroxy-3-Methylglutaryl-CoA Synthase 2 (HMGCS2), HMGCS2 (gene 3158)
The assay can be described thus: LTEA_HepaRG_HMGCS2: Life Technologies and Expression Analysis (LTEA) Assay for 3-Hydroxy-3-Methylglutaryl-CoA Synthase 2 (HMGCS2) using HepaRG (AID 2283504). In short, it runs like this:
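Human HepaRG cells in serum-free induction medium were exposed in duplicate for 48 h to 8-point half-log series from 100 uM top in 0.5% DMSO. HMGCS2 mRNA measured by TaqMan qRT-PCR, normalised to ACTB, GAPDH, POLR2A; bidirectional fit versus DMSO.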

Read-out in the next assay: HGF (gene 3082)
The assay can be described thus: LTEA_HepaRG_HGF: Life Technologies and Expression Analysis (LTEA) Assay for Hepatocyte Growth Facto (HGF) using HepaRG (AID 2283505). In short, it runs like this: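 Differentiated HepaRG cells in serum-free induction medium exposed 48 h in duplicate, 8 half-log concentrations from 100 uM in 0.5% DMSO. HGF mRNA by qRT-PCR, normalised to ACTB, GAPDH, POLR2A; bidirectional fitting.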

Read-out in assay [14]: Intercellular Adhesion Molecule 1 (ICAM1), ICAM1 (gene 3383)
The assay can be described thus: LTEA_HepaRG_ICAM1: Life Technologies and Expression Analysis (LTEA) Assay for Intercellular Adhesion Molecule 1 (ICAM1) using HepaRG (AID 2283507). The method, boiled down: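 Differentiated human HepaRG cells in serum-free induction medium exposed 48 h in duplicate to 8 half-log concentrations (top 100 uM, 0.5% DMSO). ICAM1 mRNA quantified by TaqMan qRT-PCR, normalized to ACTB, GAPDH and POLR2A; bidirectional fitting versus DMSO.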

Read-out in assay [15]: Glutathione S-transferase M3 (GSTM3), GSTM3 (gene 2947)
The assay can be described thus: LTEA_HepaRG_GSTM3: Life Technologies and Expression Analysis (LTEA) Assay for Glutathione S-transferase M3 (GSTM3) using HepaRG (AID 2283501). In short, it runs like this:
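Differentiated human HepaRG cells were exposed in duplicate for 48 h in serum-free induction medium, 8 points from 100 uM top in half-log steps, 0.5% DMSO. GSTM3 mRNA was measured by TaqMan qRT-PCR, normalized to ACTB, GAPDH and POLR2A; bidirectional fit versus DMSO.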

Read-out in assay [16]: Insulin Like Growth Factor 1 (IGF1), IGF1 (gene 3479)
The assay can be described thus: LTEA_HepaRG_IGF1: Life Technologies and Expression Analysis (LTEA) Assay for Insulin Like Growth Factor 1 (IGF1) using HepaRG (AID 2283506). In short, it runs like this:
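qRT-PCR readout of IGF1 mRNA, normalized to three housekeeping genes, after 48 h chemical exposure of HepaRG cells. Concentrations: 8-point half-log series, top 100 uM, 0.5% DMSO vehicle. Gain or loss fitted against DMSO baseline.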

Read-out in assay [17]: Glutamate-cysteine ligase regulatory (GCLM), GCLM (gene 2730)
The assay can be described thus: LTEA_HepaRG_GCLM: Life Technologies and Expression Analysis (LTEA) Assay for Glutamate-cysteine ligase regulatory (GCLM) using HepaRG (AID 2283500). The method, boiled down:
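HepaRG, 48 h dosing, 100 uM top, half-log x8, 0.5% DMSO vehicle. Readout: GCLM mRNA by TaqMan qRT-PCR, housekeeping-normalized (ACTB/GAPDH/POLR2A). Curves fit bidirectionally vs DMSO baseline.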

Sequence of Cytochrome P450 3A7 (Homo sapiens) (P24462 whole entry, looked up): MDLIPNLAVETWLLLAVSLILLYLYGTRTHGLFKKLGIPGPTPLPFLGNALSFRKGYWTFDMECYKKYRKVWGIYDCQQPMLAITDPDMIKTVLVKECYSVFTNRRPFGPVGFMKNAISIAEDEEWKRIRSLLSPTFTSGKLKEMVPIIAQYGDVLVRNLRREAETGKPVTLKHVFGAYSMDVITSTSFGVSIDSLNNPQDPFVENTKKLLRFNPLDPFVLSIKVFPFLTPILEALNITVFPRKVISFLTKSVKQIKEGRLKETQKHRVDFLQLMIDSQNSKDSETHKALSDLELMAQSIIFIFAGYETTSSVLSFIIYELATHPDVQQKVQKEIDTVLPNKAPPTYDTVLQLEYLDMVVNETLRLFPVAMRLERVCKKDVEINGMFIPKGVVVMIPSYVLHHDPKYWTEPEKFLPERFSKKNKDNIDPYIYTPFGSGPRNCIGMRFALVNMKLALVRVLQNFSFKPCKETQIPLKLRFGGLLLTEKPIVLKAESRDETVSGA
Sequence of Hypoxia-inducible factor 1-alpha (Homo sapiens) (Q16665 whole entry, looked up): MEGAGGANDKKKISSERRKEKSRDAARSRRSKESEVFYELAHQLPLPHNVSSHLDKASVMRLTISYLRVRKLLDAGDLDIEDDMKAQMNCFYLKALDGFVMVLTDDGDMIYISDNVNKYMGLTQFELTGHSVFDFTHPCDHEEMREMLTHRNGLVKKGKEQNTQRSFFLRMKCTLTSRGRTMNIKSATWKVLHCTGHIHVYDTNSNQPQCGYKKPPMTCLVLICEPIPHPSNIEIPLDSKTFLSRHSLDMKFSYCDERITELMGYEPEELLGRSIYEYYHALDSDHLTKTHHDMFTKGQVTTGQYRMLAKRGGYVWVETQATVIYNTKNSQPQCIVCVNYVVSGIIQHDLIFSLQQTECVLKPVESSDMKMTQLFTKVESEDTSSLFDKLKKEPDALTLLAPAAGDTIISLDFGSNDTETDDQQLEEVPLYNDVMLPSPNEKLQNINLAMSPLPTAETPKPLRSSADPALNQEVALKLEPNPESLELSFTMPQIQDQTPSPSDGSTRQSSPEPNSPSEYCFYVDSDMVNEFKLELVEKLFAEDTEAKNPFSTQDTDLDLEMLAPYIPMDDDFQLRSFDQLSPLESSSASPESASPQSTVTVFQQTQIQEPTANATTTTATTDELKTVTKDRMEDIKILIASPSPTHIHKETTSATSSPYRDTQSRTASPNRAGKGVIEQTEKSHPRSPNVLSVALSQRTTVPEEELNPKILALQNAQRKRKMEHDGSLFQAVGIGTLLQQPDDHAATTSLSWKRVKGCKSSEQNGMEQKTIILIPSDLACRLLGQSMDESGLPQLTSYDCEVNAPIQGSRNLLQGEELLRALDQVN

Usually AC50 stands for the concentration at which the activity in the assay is half-maximal. In the case of `CC(COc1ccc(Oc2ccccc2)cc1)Oc1ccccn1` (stereo not drawn), the compound was called inactive (in assay [1]; in assay [3]; in [4]; in assay [5]; in the assay with CYP3A5 (gene 1577); in assay [6]). Also, the outcome (in assay [7]; in assay [9]; in [10]; in [11]; in assay [12]; in the assay with HGF (gene 3082)) was inactive. Further, in [14], the compound was called inactive. Moreover, the concentration at half-maximal activity (AC50) in [2] is 31.5 µM (active); in [8], 19.9 µM (active); in assay [13], 12.6 µM (active).
For `CC(Oc1cccc(Cl)c1)C(=O)O` (stereo not drawn), the compound was called inactive (in assay [1]; in [2]; in [3]; in assay [4]; with CYP3A5 (gene 1577); in assay [6]). Besides, the compound was called inactive in [7], in assay [9], in [10], in [11], in assay [15] and in assay [12]. In addition, the call (in assay [13]; with HGF (gene 3082); in assay [14]) was inactive. Also, the AC50 in [5] is 14.2 µM (active).
`COc1ccc(C(=CC(=O)N2CCOCC2)c2ccc(Cl)cc2)cc1OC`: the outcome (in [1]; in assay [2]; in assay [3]; in [4]; in assay [5]; with CYP3A5 (gene 1577)) was inactive. The call in assay [6], in [8], in [9], in assay [10], in assay [11] and in assay [15] was inactive. The compound was classed as inactive (in assay [12]; in assay [13]; with HGF (gene 3082); in assay [14]). For the same compound, the AC50 in assay [7] is 50 µM (active); in assay [16], 14.1 µM (active).
As for `CCOC(=O)COc1cc(-c2nn(C)c(OC(F)F)c2Cl)c(F)cc1Cl`, the result (in assay [1]; in [2]; in assay [3]; in assay [4]; with CYP3A5 (gene 1577); in [6]) was inactive. For the same compound, the outcome in assay [7], in assay [8], in assay [9], in assay [10], in assay [11] and in [17] was inactive. Also, the call (in [12]; in [13]; in the assay with HGF (gene 3082); in [16]; in assay [14]) was inactive. Also, the concentration at half-maximal activity (AC50) in assay [5] was 30.1 µM (active).
